PubChem BioAssay AID1159580 (chemical genetic matrix, 2015)
About 2,000 (36%) of roughly 5,500 compounds were called active. Not shown: some 18% with an inconclusive outcome. Rule as the data show it: active = normalized growth mostly below about 0.91 (no sharp cut-off); inconclusive = no clear call, values can overlap the other calls; inactive = mostly above about 0.92. The list shows a part of the results.

Test: chemical genetic growth profiling, strain panel (AID 1159580);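 also: tested at 20 µM; growth read once vehicle control cultures reached saturation at 30 °C; 1 = growth at the plate median or of vehicle wells; lower values mean less growth of the strain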
Conditions: growth OD

Measured: normalized growth

CNC[C@H](O)c1cccc(O)c1
inactive: S. cerevisiae deletion strains, locus YKL009W, strain mrt4, hits give low values 1 | S. cerevisiae deletion strains, locus YKL068W, hits give low values 1.01 | S. cerevisiae deletion strains, locus YKL085W, strain MDH1 (second series), hits give low values 1.01 | S. cerevisiae deletion strains, locus YKL085W, strain MDH1, hits give low values 1.01 | S. cerevisiae deletion strains, locus YKL160W, strain elf1, hits give low values 0.963 | S. cerevisiae deletion strains, locus YKL190W, strain CNB1, hits give low values 1 | S. cerevisiae deletion strains, locus YKR001C, strain vps1, hits give low values 1.02 | S. cerevisiae deletion strains, locus YKR026C, strain gcn3, hits give low values 0.99 | S. cerevisiae deletion strains, locus YKR091W, strain srl3, hits give low values 0.962 | S. cerevisiae deletion strains, locus YLL001W, strain dnm1, hits give low values 0.962 | S. cerevisiae deletion strains, locus YLL026W, hits give low values 0.977 | S. cerevisiae deletion strains, locus YLL041C, strain sdh2, hits give low values 0.985 | S. cerevisiae deletion strains, locus YLR027C, strain aat2, hits give low values 0.974 | S. cerevisiae deletion strains, locus YLR039C, strain RIC1, hits give low values 1.03 | S. cerevisiae deletion strains, locus YLR058C, strain SHM2, hits give low values 1.01 | S. cerevisiae deletion strains, locus YLR102C, strain apc9, hits give low values 1.01 | S. cerevisiae deletion strains, locus YLR113W, strain HOG1, hits give low values 1 | S. cerevisiae deletion strains, locus YLR221C, strain rsa3, hits give low values 0.987 | S. cerevisiae deletion strains, locus YLR258W, strain gsy2, hits give low values 0.986 | S. cerevisiae deletion strains, locus YLR262C, strain YPT6 (second series), hits give low values 0.969 | S. cerevisiae deletion strains, locus YLR262C, strain YPT6, hits give low values 1.03 | S. cerevisiae deletion strains, locus YLR268W, strain sec22, hits give low values 1.02 | S. cerevisiae deletion strains, locus YLR320W, strain mms22, hits give low values 0.964 | S. cerevisiae deletion strains, locus YLR330W, strain CHS5, hits give low values 1.01 | S. cerevisiae deletion strains, locus YLR342W, strain FKS1 (second series), hits give low values 0.994 | S. cerevisiae deletion strains, locus YLR342W, strain FKS1, hits give low values 0.963 | S. cerevisiae deletion strains, locus YLR357W, strain rsc2, hits give low values 0.906 | S. cerevisiae deletion strains, locus YLR370C, strain arc18, hits give low values 0.991 | S. cerevisiae deletion strains, locus YLR371W, strain rom2, hits give low values 1.01 | S. cerevisiae deletion strains, locus YLR384C, strain iki3, hits give low values 0.979 | S. cerevisiae deletion strains, locus YLR418C, strain cdc73, hits give low values 1.02 | S. cerevisiae deletion strains, locus YML016C, strain PPZ1, hits give low values 1.01 | S. cerevisiae deletion strains, locus YML032C, strain rad52, hits give low values 1.02 | S. cerevisiae deletion strains, locus YML120C, strain ndi1, hits give low values 0.979 | S. cerevisiae deletion strains, locus YML124C, strain tub3, hits give low values 1.02 | S. cerevisiae deletion strains, locus YMR058W, strain fet3, hits give low values 0.971 | S. cerevisiae deletion strains, locus YMR078C, strain ctf18, hits give low values 1.01 | S. cerevisiae deletion strains, locus YMR125W, strain sto1, hits give low values 0.995 | S. cerevisiae deletion strains, locus YMR129W, hits give low values 0.988 | S. cerevisiae deletion strains, locus YMR205C, strain PFK2, hits give low values 0.965 | S. cerevisiae deletion strains, locus YMR223W, strain ubp8, hits give low values 1.01 | S. cerevisiae deletion strains, locus YMR231W, strain pep5, hits give low values 0.982 | S. cerevisiae deletion strains, locus YMR263W, strain SAP30, hits give low values 1.01 | S. cerevisiae deletion strains, locus YMR307W, strain GAS1, hits give low values 1.02 | S. cerevisiae deletion strains, locus YNL067W, strain RPL9B, hits give low values 1 | S. cerevisiae deletion strains, locus YNL071W, strain lat1, hits give low values 0.998 | S. cerevisiae deletion strains, locus YNL128W, strain TEP1, hits give low values 1.01 | S. cerevisiae deletion strains, locus YNL153C, strain GIM3, hits give low values 1.01 | S. cerevisiae deletion strains, locus YNL183C, strain NPR1, hits give low values 0.975 | S. cerevisiae deletion strains, locus YNL209W, strain ssb2, hits give low values 0.991 | S. cerevisiae deletion strains, locus YNL233W, strain BNI4, hits give low values 1.01 | S. cerevisiae deletion strains, locus YNL248C, strain rpa49, hits give low values 0.988 | S. cerevisiae deletion strains, locus YNL250W, strain rad50, hits give low values 1.02 | S. cerevisiae deletion strains, locus YNL271C, strain bni1, hits give low values 1.02 | S. cerevisiae deletion strains, locus YNL298W, strain CLA4, hits give low values 1.03 | S. cerevisiae deletion strains, locus YNL307C, strain MCK1, hits give low values 1.02 | S. cerevisiae deletion strains, locus YNL322C, strain KRE1 (second series), hits give low values 0.976 | S. cerevisiae deletion strains, locus YNL322C, strain KRE1, hits give low values 1 | S. cerevisiae deletion strains, locus YNR049C, strain mso1, hits give low values 0.993 | S. cerevisiae deletion strains, locus YNR052C, strain pop2, hits give low values 1.02 | S. cerevisiae deletion strains, locus YOL006C, strain TOP1, hits give low values 1.05 | S. cerevisiae deletion strains, locus YOL012C, strain htz1 0.81 | S. cerevisiae deletion strains, locus YOL147C, strain pex11, hits give low values 1.02 | S. cerevisiae deletion strains, locus YOR001W, strain rrp6, hits give low values 0.977 | S. cerevisiae deletion strains, locus YOR061W, strain CKA2, hits give low values 1.01 | S. cerevisiae deletion strains, locus YOR069W, strain VPS5, hits give low values 1.01 | S. cerevisiae deletion strains, locus YOR070C, strain gyp1, hits give low values 0.994 | S. cerevisiae deletion strains, locus YOR080W, strain dia2, hits give low values 0.98 | S. cerevisiae deletion strains, locus YOR083W, strain WHI5, hits give low values 0.953 | S. cerevisiae deletion strains, locus YOR106W, strain vam3, hits give low values 0.98 | S. cerevisiae deletion strains, locus YOR136W, strain idh2, hits give low values 1.02 | S. cerevisiae deletion strains, locus YOR144C, strain elg1, hits give low values 1.01 | S. cerevisiae deletion strains, locus YOR184W, strain ser1, hits give low values 1.04 | S. cerevisiae deletion strains, locus YOR231W, strain MKK1, hits give low values 1 | S. cerevisiae deletion strains, locus YOR265W, strain rbl2, hits give low values 0.989 | S. cerevisiae deletion strains, locus YOR270C, strain vph1, hits give low values 1 | S. cerevisiae deletion strains, locus YOR290C, strain snf2, hits give low values 0.993 | S. cerevisiae deletion strains, locus YOR316C, strain cot1, hits give low values 1.02 | S. cerevisiae deletion strains, locus YPL051W, strain arl3, hits give low values 0.973 | S. cerevisiae deletion strains, locus YPL055C, strain LGE1, hits give low values 1.01 | S. cerevisiae deletion strains, locus YPL078C, strain atp4, hits give low values 0.966 | S. cerevisiae deletion strains, locus YPL106C, strain sse1, hits give low values 0.95 | S. cerevisiae deletion strains, locus YPL240C, strain hsp82, hits give low values 0.982 | S. cerevisiae deletion strains, locus YPL241C, strain CIN2, hits give low values 1.01 | S. cerevisiae deletion strains, locus YPL256C, strain CLN2, hits give low values 1.01 | S. cerevisiae deletion strains, locus YPR119W, strain clb2, hits give low values 1.01 | S. cerevisiae deletion strains, locus YPR141C, strain kar3, hits give low values 1.02 | S. cerevisiae deletion strains, locus YPR163C, strain tif3, hits give low values 1.02 | S. cerevisiae deletion strains, locus YPR167C, strain met16, hits give low values 1.02 | S. cerevisiae deletion strains, strain wtn01, hits give low values 1.01 | S. cerevisiae strains, strain wild type, hits give low values 1.01
